The values that follow come from PubChem BioAssay AID1745845 (National Center for Advancing Translational Sciences (NCATS), 2022).

The structures appear in SMILES notation. Where “and” joins values, the source holds several entries; their conditions need not be identical. Equal entries are not always repeated. The campaign covered roughly 360,000 compounds. About 2,600 (0.72%) were called active. A call without a number means that no potency is given here. Not shown: some 5% with an inconclusive outcome. The call rests on the fitted dose curve; in most records, active means well fitted inhibition curve with a large enough effect; inconclusive means small, poorly fitted or top-dose-only effect; inactive means no such curve, though single readings can be large or run the other way. The sample as a whole holds a higher share of actives than the screen did. A structure can be active in one record and inactive in another.
Potency means the concentration at half of the fitted maximal effect.

This experiment in a line: Primary qHTS for Inhibitors of ATXN expression. Further: nearly all actives have a fitted effect of over 55% in size. Conditions: HEK-293 ATXN2-luciferase reporter, luminescence, 24 h; series mostly up to 57 µM. In a few lines:
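ATXN2-luciferase reporter cells (luciferase flanked by upstream and downstream ATXN2 gene portions) were treated 24 h at 37 °C with compounds at up to 57 uM. SteadyGlo luminescence gave expression; GF-AFC fluorescence gave viability.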
For orientation: In qHTS, concentration-response curves come from the screen itself.
Take `Cc1cc2nc(NC(=O)c3ccc(S(=O)(=O)N4CCOCC4)cc3)sc2cc1C`: the Potency entry was “inactive”. The value for `Cc1cc(C(C)(C)C)cc(C)c1N` was “inactive”; that for `COc1ccc(NC(=O)CSC2=Nc3ccccc3C3=NC(CC(=O)NCc4ccccc4OC)C(=O)N23)cc1Cl` (centres undefined) was “inactive”; that for `O=C(/C=C/Sc1ncn[nH]1)c1ccc(Cl)cc1` was 25.1 µM (active). Then `COC(CCN(C)C)(c1ccccc1)c1ccccc1`, with “inactive”; and `CC(=O)Nc1ccc(S(=O)(=O)N(C)c2nc3ccccc3nc2Cl)cc1`, with “inactive”; and `CCc1nc2ccc(C(=O)N(C)CCN(C)C)cn2c1N(CC)CCOC`, with “inactive”. For the molecule `COc1ccc(CNC(=O)CSc2nc3ccccc3nc2Cc2ccccc2)cc1`, the Potency result is “inactive”. On to `C[C@]12CCC3=C4CCC(=O)C=C4CC[C@@H]3[C@H]1CC[C@@]2(O)CC#N`, for which the Potency entry is “inactive”. In the case of `COc1ccc(-c2nc3ccccc3o2)cc1NC(=O)c1cc([N+](=O)[O-])ccc1N1CCOCC1`, the Potency result was “inactive”. Then `CC(C)OC(=O)c1ccc(NCc2cc(O)ccc2O)cc1Cl`, with 17.8 µM (active); and `CCN(CC)CCNC(=O)c1cc(S(C)(=O)=O)ccc1OC`, with “inactive”.

Regarding `Cc1cc(NC(=O)c2cccc(Cl)c2)ccc1-c1cc2ccccc2oc1=O`, the Potency result is “inactive”.

Regarding `O=C(Nc1ccccc1Cl)/C(Cl)=C(\Cl)S(=O)c1ccccc1` (centres undefined), the Potency is 3.55 µM (active). The value for `CC1=CC(C)(C)Nc2ccc(OC(=O)C(Cc3ccccc3)N3C(=O)C4CCCCC4C3=O)cc21` (centres undefined) was “inactive”; that for `COc1ccc(C(=O)COC(=O)CCCC(=O)Nc2cc(C(F)(F)F)ccc2Cl)cc1` was “inactive”; that for `Cn1cc(C(=O)c2ccc(Cl)cc2Cl)cc1C(=O)NN` was “inactive”. The value for `CN(C)S(=O)(=O)c1ccc(Oc2ccc(S(=O)(=O)N(C)C)cc2)cc1` was “inactive”; that for `C[C@@H]1C[C@@H]2O[C@H]2/C=C\C=C\C(=O)Cc2c(Cl)c(O)cc(O)c2C(=O)O1` was 4.74 µM (active). Then `C=CCC[C@@H](CCCCC)OC(=O)/C=C/[C@@H](O)[C@H](O)C[C@H](O)CC=C`, with “inactive”; and `CC1CC(C)(C)n2c(O)c(N=NC(N)=S)c3cccc1c32` (centres undefined), with 28.2 µM (active). Regarding `CCCn1ccc2c(OCC(=O)NCc3ccc(F)cc3)cccc2c1=O`, the Potency entry is “inactive”. `COc1ccc(C2CC(c3ccccc3)=NN2C(=O)c2ccc(Cl)c([N+](=O)[O-])c2)cc1` (centres undefined): the Potency is 28.2 µM (active). Take `Cc1ccc(CNC(=O)CCc2c(C)nc3c(c(C)nn3-c3ccccc3)c2C)cc1`: the Potency result was “inactive”.

In the case of `O=C(NCCCn1ccnc1)c1ccccc1F`, the Potency result is “inactive”. Turning to `CCCCN(CCCC)CCC(O)c1cc2c(Cl)cc(Cl)cc2c2cc(C(F)(F)F)ccc12` (centres undefined), the Potency result is “inactive and 31.6 µM (active)”. As for `Cc1nnc(C(=O)NC(C)(C)c2nc(C(=O)NCc3ccc(F)cc3)c(O)c(=O)n2C)o1`, the Potency entry was “inactive”. The value for `Cc1c(Cl)c([N+](=O)[O-])nn1Cc1ccc(C(=O)N/N=C\c2cc(Cl)ccc2O)o1` was 2.82 µM (active); that for `O=C(Nc1cccc2cccnc12)c1cccc2c(Br)cccc12` was “inactive”. The value for `Cc1cc(N/C=C\C(=O)c2ccc(Cl)c(Cl)c2)no1` was “inactive”; that for `CCc1nc2c(OCc3ccc(C(=O)OC)cc3)cccn2c1N(C)C(=O)C(C)C` was “inactive”. Then `CCCCCCCc1ccc(CCc2cccc(O)c2C(=O)O)cc1`, with “inactive”; and `CCNC(=O)c1cc2n(n1)CCCN(Cc1ccc(C)cc1)C2=O`, with “inactive”. Take `CN(Cc1ccccc1)c1ncnc2onc(-c3ccc(F)cc3)c12`: the Potency result is “inactive”. Then `CCOC(=O)c1ccc(NC(=O)CC2C(=O)N(c3ccccc3)C(=O)N2Cc2cccs2)cc1` (centres undefined), with “inactive”; and `CCc1ccc(NC(=O)c2sc3nc4c(cc3c2N)CN(CC)CC4)cc1`, with “inactive”. As to `CCCOc1ccc(/C=N/NC(=O)C2CC2)c(OCCC)c1`, the Potency result is “inactive”.

Regarding `N#Cc1ccccc1NC(=O)COc1c(Br)cc(Br)c2cccnc12`, the Potency entry is “inactive”. Turning to `Cc1cc(C)cc(NC(=O)Cn2c(=O)c3ccccc3n3nncc23)c1`, the Potency entry is “inactive”. The value for `O=c1cc(CSc2ncn[nH]2)[nH]c2ccc(F)cc12` was “inactive”; that for `CC(=O)Nc1cccc(-c2ccnc3c2CC(C)(C(=O)NCc2ccco2)O3)c1` (centres undefined) was “inactive”; that for `COc1ccc(CS(=O)/C(Cl)=C(/Cl)C(=O)Nc2ccc(OC)nc2)cc1` (centres undefined) was 2.12 µM (active).

Consider `Cc1ccc2[nH]c(=O)c(CN(CC3COCCO3)C(=O)Nc3ccccc3C)cc2c1` (centres undefined), for which the Potency result was “inactive”.

With `CCOc1ccc(NC(=O)Cn2c(C)ccc(C#N)c2=O)cc1`, the Potency result was “inactive”. The value for `CNC(=O)c1ccsc1NC(=O)c1ccc(S(=O)(=O)N2CCOCC2)cc1` was “inactive”; that for `CCOC(=O)C/C(C)=N\Nc1ccc([N+](=O)[O-])cc1[N+](=O)[O-]` was “inactive”; that for `CC(=O)N(CN1C(=O)C2CC=CCC2C1=O)c1cccc(Cl)c1` (centres undefined) was “inactive”. Regarding `COc1ccccc1OCCCn1c(-c2ccc(Cl)cc2)nc2ccccc2c1=O`, the Potency result is “inactive”. The value for `CSc1ncnc2c1ncn2CCCNCc1ccco1` was “inactive”; that for `O=C(NNc1c2ccccc2nc2ccccc12)c1cc2ccccc2cc1O` was “inactive”; that for `Cc1ccc(OCCn2c(CNc3ccccc3C)nc3ccccc32)cc1` was “inactive”. On to `CCCCOc1ccc(CN2C(=O)C(=O)c3cc(Br)cc(C)c32)cc1OC`, for which the Potency is 31.6 µM (active). Then `Cc1ccccc1Cn1nc(C)c(NC(=O)c2cc(-c3ccc(F)cc3)on2)c1C`, with “inactive”. Then `COC(=O)c1c(NC(=O)CCCOc2ccccc2)sc2c1CCC(C)C2` (centres undefined), with “inactive”.

Regarding `CCc1nc2c(OCc3ccc(Cl)cc3Cl)cccn2c1N(C)C(=O)C(C)C`, the Potency was 28.2 µM (active). Regarding `COc1cccc(CNC(=O)c2cc(=O)[nH]c3ccc(S(=O)(=O)N4CCCCC4)cc23)c1`, the Potency result was “inactive”. For `CC1(C(=O)NCc2ccco2)Cc2c(-c3ccc4c(c3)OCO4)ccnc2O1` (centres undefined), the Potency result is “inactive”. The value for `CN(C)CCNC(=O)c1ccc(Cl)c2cc3ccccc3nc12` was 8.91 µM (active).

As for `CCC(=O)N(CCc1ccccc1)Cc1cc2cc(C)ccc2[nH]c1=O`, the Potency entry is “inactive”. As for `O=C(Nc1cccc(-c2cccc(Cl)c2)c1)C1CCN(C2CCC2)CC1`, the Potency was 28.2 µM (active). The value for `c1c2c(cc3sc(N4CCCCC4)nc13)OCCO2` was 7.94 µM (active); that for `CCCOc1cccc(C(=O)Nc2cccc(NC(=O)c3ccc(C(C)(C)C)cc3)c2)c1` was “inactive”; that for `O=C(NCC12CC3CC(CC(C3)C1)C2)c1cc2nc(-c3ccccc3)cc(C(F)(F)F)n2n1` was “inactive”.

As to `CC1(C)OC(=O)C2=C(C[C@@H](C3CCCCC3)O[C@@H]2c2ccc(Cl)cc2)O1`, the Potency entry was “inactive”. Then `N#Cc1ccccc1Cn1cnc2nc3c(cc2c1=O)CCCC3`, with “inactive”; and `CCOCCCNC(=O)c1cn(CC)c2ccc(S(=O)(=O)N3CCc4ccccc4C3)cc2c1=O`, with “inactive”; and `Cc1cccc(Nc2nc(C)nc(N)c2S(=O)(=O)c2ccccc2)c1`, with “inactive”. The value for `Cc1nnc(N/N=C/c2ccccn2)[nH]c1=O` was 2 µM (active); that for `Cc1cc2c(cc1C)C(c1cccc(OC(C)C)c1)CC(=O)N2` (centres undefined) was “inactive”.

As for `CCn1c(/C=C/c2ccc([N+](=O)[O-])o2)nc2ccccc2c1=O`, the Potency was 8.91 µM (active). Then `COC(=O)c1cc(OC)ccc1-c1ccc(OC)cc1`, with “inactive”. Take `COc1ccc(S(=O)(=O)NCCSc2nnnn2-c2ccccc2)cc1`: the Potency result was “inactive”. Then `CC(C)(C)c1ccc(S(=O)(=O)Nc2ccc(O)c(Sc3nc4ccccc4s3)c2)cc1`, with “inactive”. Turning to `CSc1ncnc2c1ncn2CCCNCC1CCCCC1`, the Potency result was “inactive”. In the case of `COC(=O)c1sc(NC(=O)c2ccc(OC)cc2OC)nc1C`, the Potency is 2.24 µM (active). Regarding `CCN(CC)c1ccc(C2C(C(N)=O)=C(C)Nc3nc(SCc4ccccc4)nn32)cc1` (centres undefined), the Potency entry is “inactive”. For `COc1cc(/C=C/C(N)=O)cc(OC)c1OC`, the Potency result is “inactive”. As for `Cc1cc([N+](=O)[O-])ccc1NCc1cccc([N+](=O)[O-])c1`, the Potency entry is “inactive”. Then `Cc1ccc(-n2ncc3c(=O)n(Cc4cccc(C(F)(F)F)c4)cnc32)cc1C`, with “inactive”. Consider `CCCCN(CC)C(=S)Nc1ccc2nc3n(c(=O)c2c1)CCCCC3`, for which the Potency entry is “inactive”. For `Cc1cccc(-c2nc(SCC(=O)Nc3cc(C)on3)c3c(=O)n(C)c(=O)n(C)c3n2)c1`, the Potency entry is “inactive”. Then `CCCCC[C@H](C)N1C[C@@H](COCc2ccccc2)Oc2cc(N3CCC[C@@H]3CO)ccc2S1(=O)=O`, with “inactive”.

In the case of `CCOC(=O)C1CCN(c2csc3ccc(C)cc3c2=O)CC1`, the Potency result is “inactive”. The value for `COc1cc2c(cc1OC)CN(CC(=O)Nc1ccc(F)cc1)CC2` was “inactive”; that for `O=C(CN1C(=O)c2ccccc2S1(=O)=O)N1CCc2ccccc21` was 2.51 µM (active); that for `Cc1ccccc1-n1c(=O)c2ccccc2n(Cc2ccc(F)cc2)c1=O` was “inactive”. Take `COc1cccc(NC(=O)C2CCN(c3cc(C)nc4c(-c5ccc(Cl)cc5)c(C)nn34)CC2)c1`: the Potency result is “inactive”. For `CS(=O)(=O)N1CCN(C(=O)c2cc3ccccc3oc2=O)CC1`, the Potency entry was “inactive”. Regarding `O=[N+]([O-])c1ccccc1/C=C/CN1CCCC(CO)C1` (centres undefined), the Potency entry is “inactive”. Then `CN(C)CCCN(C(=O)c1ccc(S(=O)(=O)N2CCCCCC2)cc1)c1nc2ccc(Br)cc2s1`, with 31.6 µM (active). The value for `Cc1c(Cl)cccc1NC(=O)C(=O)NCCc1csc2nc(-c3ccccc3F)nn12` was “inactive”; that for `Cc1cccc(NC(=O)CSc2nc3c(oc4ccccc43)c(=O)n2-c2ccc(F)cc2)c1` was “inactive”; that for `Cc1ccc(S(=O)(=O)c2c(Nc3cccc(Cl)c3)sc(C(=O)c3ccc4c(c3)OCO4)c2N)cc1` was “inactive”. With `CCCN1CCN(CCCNC(=O)Cn2nc(CC)n3c(cc4occc43)c2=O)CC1`, the Potency entry was “inactive”.
